Screen size: about 11,000 compounds; about 310 (2.8%) were called active. No stated cut-off is given here; in the data, active means activity change below about -85%; inactive means the rest. The entries come from a sample that favours actives as a whole.
test system: intestinal alkaline phosphatase [Mus musculus]; test: mouse intestinal phosphatase enzyme activation – biochemical, luminescence, single concentration, confirmation (AID 434970); conditions: purified mouse IAP, CDP-Star luminescence, 30 min, at 10 µM; activation factor: measured here: IAP activation factor, stronger effect = higher value; activity change, negative = activation: stronger effect = lower value

SMILES	activation factor	activity change, negative = activation
CN1CCN(C(=O)c2ccc3c(c2)OCCO3)CC1	0.959	4.15% (inactive)
CCc1ccc(NC(=S)NC2CC3CCCC(C2)N3Cc2cccs2)cc1 (configuration not stated)	1.88	-87.8% (inactive)
O=C(CCS(=O)(=O)c1cccc2nonc12)Nc1cccc2c1CCCC2	0.972	2.85% (inactive)
CC(=O)Nc1ccc(C(=O)OCC(=O)NC(=O)NC2CCCCC2)cc1	0.997	0.3% (inactive)
Cc1ccc(NC(=O)C2C(c3ccccc3)C2(Cl)Cl)c(C)c1 (configuration not stated)	1.59	-59.4% (inactive)
CCOC(=O)C1C(=O)NC(N2CCCCC2)=NC1C(C)C (configuration not stated)	0.936	6.4% (inactive)
Cc1cccc(CN2CCC(CNC(=O)Nc3ccc(F)c(Cl)c3)CC2)c1	2.15	-115% (active)
C[C@H](CO)N1C[C@H](C)[C@@H](CN(C)C(=O)Nc2ccc(C(F)(F)F)cc2)Oc2ccc(NC(=O)Nc3ccccc3)cc2C1=O	1.71	-71.5% (inactive)
O=C(c1ccc[nH]1)N1O[C@@H]2C=C[C@H]1C2	0.951	4.9% (inactive)
O=C1c2ccccc2[C@@H]2C[C@@H](O)[C@H](Nc3ccccc3Cl)CCN12	0.989	1.1% (inactive)
C#CCOCCOCCOCCNc1nc(N2CCN(C(=O)CCCCCCCCCCNC(=O)Cn3cc(CCCCCN)nn3)CC2)nc(N2CCN(C(=O)CCCCCCCCCCNC(=O)[C@H]([C@@H](C)CC)n3cc(CCCCCN)nn3)CC2)n1	3.67	-267% (active)
Fc1ccc2[nH]c3c(NCc4ccccc4)ncnc3c2c1	2.25	-125% (active)
Cn1c(CCN2CCOCC2)nc2cc(NC(=O)COc3ccc(Cl)cc3)ccc21	0.927	7.3% (inactive)
O=c1[nH]c2ccc(S(=O)(=O)Nc3ccc(-c4nnc5n4CCCCC5)cc3)cc2o1	0.87	13% (inactive)
CCOc1ccc(-n2cc(C(=O)Nc3cccc(Cl)c3)c3cc(OC)c(OC)cc3c2=O)cc1	1.1	-10.2% (inactive)
COc1cccc(C(CC(=O)Nc2cccc3ccccc23)NC(=O)c2ccccc2)c1 (configuration not stated)	2.19	-119% (active)
CCOC(=O)CNC(=O)Nc1cccc(Cl)c1C	1.04	-4.45% (inactive)
O=C(CSc1nnc(-c2ccncc2)n1CC1CCCO1)Nc1nccs1 (configuration not stated)	1.03	-2.65% (inactive)
CC[C@]1(C(=O)OC)[C@H]2C(=O)N(C)C(=O)[C@H]2[C@H]2CN=C(SCc3ccc(C#N)cc3)N21	1.07	-6.55% (inactive)
COc1ccc(C(=O)Nc2ccc(S(=O)(=O)N3CCCCC3)cc2)cc1	1.11	-11% (inactive)
COc1ccc(C2CC(c3cccc(F)c3)=NN2c2ccc(S(N)(=O)=O)cc2)cc1 (configuration not stated)	1.67	-67.2% (inactive)
CCc1ccc(NC(=S)NC2CC3CCCC(C2)N3Cc2ccccc2)cc1 (configuration not stated)	2.7	-170% (active)
CC1(C)N=C(N)NC(Nc2ccccc2)=N1	1.04	-4% (inactive)

SMILES	activation factor	activity change, negative = activation
COc1cc(-c2nnc3sc(Cc4ccccc4)nn23)cc(OC)c1OC	0.942	5.85% (inactive)
CCN(CC)S(=O)(=O)c1cccc(NC(=O)Nc2cccc(C(F)(F)F)c2)c1	4.57	-357% (active)
O=C(Nc1cc(Cl)cc(Cl)c1)C1CCC(=O)N1Cc1ccccc1Cl (configuration not stated)	1.71	-70.5% (inactive)
O=C(Nc1ccccc1)Nc1ccc(Br)c(Cl)c1	1.82	-82.4% (inactive)
Cc1cccc(NC(=O)NCCc2c[nH]c3ccccc23)c1	1.72	-71.8% (inactive)
O=C(CCn1cnc2ccccc2c1=O)Nc1cccc(Cl)c1	1.01	-1.4% (inactive)
Cc1ccc2[nH]c3c(N4CCN(Cc5ccccc5)CC4)ncnc3c2c1	1.25	-24.6% (inactive)
Cn1c(=O)c2c(nc(NC3CCCCC3)n2CC(O)COc2ccccc2)n(C)c1=O (configuration not stated)	1.01	-0.8% (inactive)
Cc1cc(N2CCN(C)CC2)nc2ccc(NC(=O)c3ccc4c(c3)OCO4)cc12	1.03	-2.9% (inactive)
O=C(CCN1CCN(C/C=C/c2ccccc2)CC1)Nc1ccccc1	1.08	-8% (inactive)
CCOc1ccccc1C1N(c2ccc(F)cc2)C(=O)C2CCCN21 (configuration not stated)	0.988	1.2% (inactive)
Cc1ccc(NC(=O)N/C=C/c2ccccc2)cc1	1.56	-55.5% (inactive)
COc1ccc2cc(C[C@@H]3CC[C@@H](CNC(N)=O)O3)ccc2c1	0.994	0.55% (inactive)
Cc1ccc(NC(=O)C2CCN(C(=O)NC3CCCCC3)CC2)c(C)c1	1.02	-1.95% (inactive)
Cc1cccc(CN2CCC(CNC(=O)CCNC(=O)Cn3ccc4ccccc4c3=O)CC2)c1	0.974	2.6% (inactive)
CCOc1ccc(NC(=O)CC(c2ccccc2)c2ccc(F)cc2)cc1 (configuration not stated)	1.44	-43.6% (inactive)
C#CCOCCOCCOCCNc1nc(N2CCN(C(=O)CCCCCCCCCCNC(=O)[C@H](CCCCN)n3cc(CCCC(=O)O)nn3)CC2)nc(N2CCN(C(=O)CCCCCCCCCCNC(=O)[C@H](CCCN=C(N)N)n3cc(C[C@@H](C)CC)nn3)CC2)n1	2.67	-167% (active)
CCCCSCCCNC(=O)Nc1ccc(C)c(C)c1	1.25	-24.7% (inactive)
COc1ccc(CNC(=O)Nc2cccc(C(F)(F)F)c2)cc1OC	2.21	-121% (active)
COc1ccc(NC(=O)NC23CC4(C)CC(C)(CC(C)(C4)C2)C3)cc1OC	1.65	-64.8% (inactive)
CC1(C)CC2CC(C)(CN2C(=O)CN2C(=O)c3ccccc3C2=O)C1 (configuration not stated)	1.09	-8.65% (inactive)
COc1ccccc1CN1CCN(S(=O)(=O)c2ccccc2)CC1	0.897	10.3% (inactive)
OC[C@@H]1[C@@H](c2ccc(Cl)cc2)C(c2ccc(F)cc2)=NN1c1ccccc1	1.79	-79% (inactive)
